About 83,000 compounds went through this panel and 20% of them were active in at least one assay; those are over-represented in the sample as a whole.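 Negative percent growth values reflect cell death: -40 means 40% of the cells present at the start died, and -100 means all died.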 Calls of active or inactive are those of the source. How the source made its calls: active means growth percent below 10; inactive means the rest.
Tests used:
Assay in all cases: NCI-60 one-dose screen, 48 h (100 = growth as untreated, 0 = no growth, -100 = all killed)
Conditions in all cases: 10 µM unless noted
[1] = system: EKVX NSCLC
[2] = system: SN12C renal
[3] = system: UO-31 renal
[4] = system: TK-10 renal
[5] = system: ACHN renal
[6] = system: CAKI-1 renal
[7] = system: A498 renal
[8] = system: CCRF-CEM leukemia
[9] = system: MOLT-4 leukemia
[10] = system: SR leukemia
[11] = system: RPMI-8226 leukemia
[12] = system: OVCAR-8 ovarian
[13] = system: OVCAR-5 ovarian
[14] = system: OVCAR-4 ovarian
[15] = system: SK-OV-3 ovarian
[16] = system: IGROV1 ovarian
[17] = system: OVCAR-3 ovarian
[18] = system: NCI/ADR-RES ovarian

Measured: growth

CCN(CC)CCN1C(=O)c2cccc3c(-c4ccc5c(c4)ncn5C4CCCCC4)ccc(c23)C1=O
inactive: [1] 15.6% | [2] 23.8% | [4] 32.1% | [5] 10% | [6] 19.7% | [8] 11.4% | [12] 25.9% | [13] 36.4% | [14] 32.9% | [15] 21.2% | [16] 28.4% | [17] 44.8% | [18] 21.8%
active: [3] -23.7% | [7] -11.6% | [9] -9.62% | [10] -14% | [11] -33%

CN1CC[C@H](c2c(O)cc(O)c3c(=O)cc(-c4ccccc4Cl)oc23)[C@H](O)C1
active: [1] 0.266% | [3] -14.1% | [4] -0.739% | [5] 4.43% | [7] -54.2% | [9] 1.35% | [10] -0.341% | [11] 6.39% | [12] 7.4% | [13] 8.36% | [14] 1.82% | [16] 4.27% | [18] 2.07%
inactive: [2] 10.4% | [6] 10.1% | [8] 10.2% | [15] 10.2% | [17] 17.4%

C/C=C/C=N/NC(=S)Nc1ccccc1
inactive: [1] 101% | [2] 89.3% | [3] 72.6% | [4] 112% | [5] 99.2% | [6] 92.1% | [7] 120% | [8] 91.8% | [9] 99.2% | [10] 83.4% | [11] 104% | [12] 96.5% | [13] 82.2% | [14] 94.1% | [15] 94.2% | [16] 93.6% | [17] 117% | [18] 99%

Cn1ncc(Cl)c1-c1cc(C(=O)N[C@H](CN)Cc2cccc(F)c2)sc1Cl
active: [3] -10.1% | [4] 8.77% | [7] -61.2% | [8] 6.1% | [9] -14.5% | [10] -29.6% | [11] -10.3% | [15] -12.8% | [16] -21.5%
inactive: [1] 38.5% | [2] 29.5% | [5] 18.7% | [6] 11% | [12] 15.5% | [13] 35.3% | [14] 35.6% | [17] 31% | [18] 28.6%

Cc1nc2cc(-c3nn(C(C)C)c4ncnc(N)c34)ccc2o1
active: [1] -10.3% | [2] 1.14% | [3] -35.7% | [4] -47% | [5] -13.4% | [6] -36.7% | [7] -55.5% | [8] 6.03% | [9] -8.69% | [10] -0.778% | [11] -9.63% | [12] -29.1% | [13] -11.3% | [14] -27.4% | [15] -40.9% | [16] -39% | [17] 2.45% | [18] -22.5%

O=C(O)c1ccc(Nc2ncc3c(n2)-c2ccc(Cl)cc2C(c2c(F)cccc2F)=NC3)cc1
inactive: [1] 80.1% | [2] 62.8% | [3] 41.8% | [4] 40.1% | [5] 49% | [6] 47.6% | [7] 25.3% | [8] 36.6% | [9] 44.6% | [10] 24.2% | [11] 47.7% | [12] 43% | [13] 59.3% | [14] 79.6% | [15] 59.7% | [16] 41.8% | [17] 64.5% | [18] 55.4%

Cc1ccc(NC(=O)Nc2ccc(Nc3ncnc4sc5c(c34)CCOC5)cc2)cc1Cl
inactive: [1] 110% | [2] 102% | [3] 78.6% | [4] 103% | [5] 94.6% | [6] 91.7% | [7] 90.4% | [8] 90.3% | [9] 88.9% | [10] 89% | [11] 105% | [12] 91.9% | [13] 114% | [14] 121% | [15] 73.4% | [16] 99.1% | [17] 102% | [18] 106%

CO[C@@H](C)Cn1c(=O)n(C)c2cnc3ccc(-c4cncc(C(C)(C)O)c4)cc3c21
inactive: [2] 14.5% | [8] 10.4%
active: [1] 4.47% | [3] -18.6% | [4] -49.6% | [5] 3.66% | [6] -15.5% | [7] -55.5% | [9] -8.71% | [10] -2.77% | [11] -16.8% | [12] -13% | [13] 5.28% | [14] -14.6% | [15] -36.5% | [16] -25.7% | [17] 8.39% | [18] -1.12%

CO[C@H]1C[C@@H]2CC[C@@H](C)[C@@](O)(O2)C(=O)C(=O)N2CCCC[C@H]2C(=O)O[C@H]([C@H](C)C[C@@H]2CC[C@@H](OCCO)[C@H](OC)C2)CC(=O)[C@H](C)/C=C(\C)[C@@H](O)[C@H](OC)C(=O)[C@H](C)C[C@H](C)\C=C/C=C/C=C/1C
inactive: [1] 54.9% | [2] 54.3% | [3] 16.6% | [4] 63.8% | [5] 48.6% | [6] 47.6% | [7] 25.8% | [8] 35% | [9] 33.3% | [10] 11.3% | [11] 35.6% | [12] 40.9% | [13] 50.8% | [14] 26.8% | [15] 35% | [16] 16.3% | [17] 63.4% | [18] 57.7%

CS(=O)(=O)N1CCN(Cc2cc3nc(-c4cccc5[nH]ncc45)nc(N4CCOCC4)c3s2)CC1
inactive: [1] 19.9% | [2] 17.2% | [8] 36.3% | [9] 12.3% | [10] 18.6% | [11] 25% | [12] 27% | [13] 20.5% | [14] 47.8% | [17] 14.5% | [18] 32.1%
active: [3] -14.7% | [4] 0.78% | [5] 6.84% | [6] 7.35% | [7] -47.6% | [15] -18.4% | [16] -28.4%

CNC(=O)c1cc(Oc2ccc(NC(=O)Nc3cc(C(C)(C)C)nn3-c3ccc4ncccc4c3)c(F)c2)ccn1
active: [1] -16.9% | [2] -10.3% | [3] -21.4% | [4] -35.5% | [5] -20.6% | [6] -24.9% | [7] -71.3% | [8] 8.17% | [9] -1.34% | [10] -8.95% | [11] 0.22% | [12] -30.2% | [13] -3.54% | [14] -13.6% | [15] -13.3% | [16] -20.2% | [17] 1.66% | [18] -23.1%

CNC(=O)c1c(C)oc2cc(Oc3ncnc4cc(OC)c(OC)cc34)ccc12
inactive: [1] 113% | [2] 107% | [3] 66% | [4] 98.9% | [5] 104% | [6] 82.2% | [7] 19.5% | [8] 86.2% | [9] 85.6% | [10] 85.7% | [11] 105% | [12] 85.3% | [13] 95.3% | [14] 78.3% | [15] 92.3% | [16] 95.2% | [17] 89.2% | [18] 95.1%

C=CC(=O)Nc1cccc(Oc2nc(Nc3ccc(N4CCN(C)CC4)cc3)nc3ccsc23)c1
inactive: [1] 16.4% | [7] 33.6%
active: [2] -70.6% | [3] -89.6% | [4] -79% | [5] -96.6% | [6] -71.4% | [8] 1.89% | [9] -37.7% | [10] -23.5% | [11] -29.8% | [12] -38.8% | [13] 8.45% | [14] -63.6% | [15] -2.6% | [16] -69.9% | [17] -80.7% | [18] -3.05%

COc1ccc(S(=O)(=O)N(C(C)=O)c2ccccc2/C=C/c2cc[n+]([O-])cc2)cc1
active: [7] 1.32% | [15] 6.17%
inactive: [1] 31.8% | [2] 32.4% | [3] 50% | [4] 49.2% | [5] 42.5% | [6] 32.7% | [8] 16.4% | [9] 22.5% | [10] 16.4% | [11] 22.2% | [12] 14.9% | [13] 35.4% | [14] 42.4% | [16] 24.5% | [17] 28.2% | [18] 17.5%

O=C1C=CC2(NN=C(c3ccccc3)N2c2ccc(Cl)cc2)c2cccc(O)c21 (stereo unspecified)
inactive: [1] 75.1% | [2] 26.4% | [3] 28.2% | [4] 100% | [5] 61.1% | [6] 84% | [7] 91.3% | [8] 83.1% | [9] 61.8% | [10] 36.8% | [11] 64% | [12] 43.4% | [13] 47.6% | [14] 43.3% | [15] 102% | [16] 66.7% | [17] 13.5% | [18] 45.1%

CN(C)CCOC(=O)Nc1nc2ccc(Sc3ccccc3)cc2[nH]1
inactive: [1] 47.1% | [2] 40.5% | [3] 31.5% | [4] 49.4% | [5] 46.2% | [6] 33.9% | [8] 22.4% | [9] 41% | [10] 22% | [11] 19.2% | [12] 39.4% | [13] 59.8% | [14] 73.4% | [15] 33.6% | [16] 44.9% | [17] 22.8% | [18] 18.1%
active: [7] -3.9%

CN[C@@H]1C[C@H]2O[C@@](C)([C@@H]1OC)n1c3ccccc3c3c4c(c5c6ccccc6n2c5c31)C(=O)N[C@H]4O
inactive: [14] 16%
active: [1] -4.21% | [2] -38.7% | [3] -64.4% | [4] -34% | [5] 5.01% | [6] -59.7% | [7] -97.1% | [8] 0.26% | [9] 0.831% | [10] 1.68% | [11] -46.2% | [12] -36.7% | [13] -2.9% | [15] -68.5% | [16] 0.929% | [17] -31.6% | [18] -39.1%

From PubChem BioAssay (NCI)
